Measured values as given in PubChem BioAssay AID1159580 (chemical genetic matrix, 2015).
The campaign covered roughly 5,500 compounds. About 2,000 (36%) were called active. Another 18% or so got no clear call; they are omitted. No stated cut-off is given here; in the data, active means normalized growth mostly below about 0.91 (no sharp cut-off); inconclusive means no clear call, values can overlap the other calls; inactive means mostly above about 0.92. The list shows a part of the results.

Test: chemical genetic growth profiling, strain panel (AID 1159580);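 further: tested at 20 µM; growth read once vehicle control cultures reached saturation at 30 °C; 1 = growth at the plate median or of vehicle wells; lower values mean less growth of the strain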
Conditions: growth OD

Measured: normalized growth

CC1(C)C(=O)C=C[C@@]2(C)C1C[C@@H](O)[C@]1(C)C2CC[C@@]2(C)[C@H](c3ccoc3)OC(=O)[C@H]3O[C@]321 (stereo partly specified)
inactive: S. cerevisiae deletion strains, locus YJR066W, strain TOR1, hits give low values 0.938 | S. cerevisiae deletion strains, locus YKL009W, strain mrt4, hits give low values 0.95 | S. cerevisiae deletion strains, locus YKL068W, hits give low values 0.973 | S. cerevisiae deletion strains, locus YKL085W, strain MDH1 (second series), hits give low values 0.973 | S. cerevisiae deletion strains, locus YKL085W, strain MDH1, hits give low values 0.973 | S. cerevisiae deletion strains, locus YKL160W, strain elf1, hits give low values 1 | S. cerevisiae deletion strains, locus YKL190W, strain CNB1, hits give low values 0.983 | S. cerevisiae deletion strains, locus YKR001C, strain vps1, hits give low values 0.963 | S. cerevisiae deletion strains, locus YKR026C, strain gcn3, hits give low values 0.995 | S. cerevisiae deletion strains, locus YKR091W, strain srl3, hits give low values 0.989 | S. cerevisiae deletion strains, locus YLL001W, strain dnm1, hits give low values 1.01 | S. cerevisiae deletion strains, locus YLL026W, hits give low values 1 | S. cerevisiae deletion strains, locus YLL041C, strain sdh2, hits give low values 0.992 | S. cerevisiae deletion strains, locus YLR027C, strain aat2, hits give low values 1.02 | S. cerevisiae deletion strains, locus YLR039C, strain RIC1, hits give low values 0.972 | S. cerevisiae deletion strains, locus YLR058C, strain SHM2, hits give low values 0.959 | S. cerevisiae deletion strains, locus YLR102C, strain apc9, hits give low values 0.983 | S. cerevisiae deletion strains, locus YLR113W, strain HOG1, hits give low values 0.991 | S. cerevisiae deletion strains, locus YLR221C, strain rsa3, hits give low values 1 | S. cerevisiae deletion strains, locus YLR258W, strain gsy2, hits give low values 1.03 | S. cerevisiae deletion strains, locus YLR262C, strain YPT6 (second series), hits give low values 0.992 | S. cerevisiae deletion strains, locus YLR262C, strain YPT6, hits give low values 0.962 | S. cerevisiae deletion strains, locus YLR268W, strain sec22, hits give low values 0.952 | S. cerevisiae deletion strains, locus YLR320W, strain mms22, hits give low values 1.01 | S. cerevisiae deletion strains, locus YLR330W, strain CHS5, hits give low values 0.987 | S. cerevisiae deletion strains, locus YLR342W, strain FKS1 (second series), hits give low values 1.02 | S. cerevisiae deletion strains, locus YLR342W, strain FKS1, hits give low values 1.02 | S. cerevisiae deletion strains, locus YLR357W, strain rsc2, hits give low values 0.965 | S. cerevisiae deletion strains, locus YLR370C, strain arc18, hits give low values 0.996 | S. cerevisiae deletion strains, locus YLR371W, strain rom2, hits give low values 0.99 | S. cerevisiae deletion strains, locus YLR384C, strain iki3, hits give low values 1 | S. cerevisiae deletion strains, locus YLR418C, strain cdc73, hits give low values 0.933 | S. cerevisiae deletion strains, locus YML016C, strain PPZ1, hits give low values 0.98 | S. cerevisiae deletion strains, locus YML032C, strain rad52, hits give low values 0.971 | S. cerevisiae deletion strains, locus YML120C, strain ndi1, hits give low values 1 | S. cerevisiae deletion strains, locus YML124C, strain tub3, hits give low values 0.989 | S. cerevisiae deletion strains, locus YMR058W, strain fet3, hits give low values 0.996 | S. cerevisiae deletion strains, locus YMR078C, strain ctf18, hits give low values 0.982 | S. cerevisiae deletion strains, locus YMR125W, strain sto1, hits give low values 0.984 | S. cerevisiae deletion strains, locus YMR129W, hits give low values 1.01 | S. cerevisiae deletion strains, locus YMR205C, strain PFK2, hits give low values 0.999 | S. cerevisiae deletion strains, locus YMR223W, strain ubp8, hits give low values 0.997 | S. cerevisiae deletion strains, locus YMR231W, strain pep5, hits give low values 0.992 | S. cerevisiae deletion strains, locus YMR307W, strain GAS1, hits give low values 0.954 | S. cerevisiae deletion strains, locus YNL067W, strain RPL9B, hits give low values 1.01 | S. cerevisiae deletion strains, locus YNL071W, strain lat1, hits give low values 1 | S. cerevisiae deletion strains, locus YNL183C, strain NPR1, hits give low values 0.963 | S. cerevisiae deletion strains, locus YNL209W, strain ssb2, hits give low values 1 | S. cerevisiae deletion strains, locus YNL233W, strain BNI4, hits give low values 1.01 | S. cerevisiae deletion strains, locus YNL248C, strain rpa49, hits give low values 0.917 | S. cerevisiae deletion strains, locus YNL250W, strain rad50, hits give low values 1 | S. cerevisiae deletion strains, locus YNL271C, strain bni1, hits give low values 0.984 | S. cerevisiae deletion strains, locus YNL298W, strain CLA4, hits give low values 0.995 | S. cerevisiae deletion strains, locus YNL307C, strain MCK1, hits give low values 0.989 | S. cerevisiae deletion strains, locus YNL322C, strain KRE1 (second series), hits give low values 1.01 | S. cerevisiae deletion strains, locus YNR049C, strain mso1, hits give low values 0.993 | S. cerevisiae deletion strains, locus YNR052C, strain pop2, hits give low values 0.992 | S. cerevisiae deletion strains, locus YOL012C, strain htz1 0.797 | S. cerevisiae deletion strains, locus YOL147C, strain pex11, hits give low values 0.997 | S. cerevisiae deletion strains, locus YOR001W, strain rrp6, hits give low values 0.986 | S. cerevisiae deletion strains, locus YOR061W, strain CKA2, hits give low values 0.952 | S. cerevisiae deletion strains, locus YOR069W, strain VPS5, hits give low values 0.992 | S. cerevisiae deletion strains, locus YOR070C, strain gyp1, hits give low values 1.03 | S. cerevisiae deletion strains, locus YOR080W, strain dia2, hits give low values 1.01 | S. cerevisiae deletion strains, locus YOR083W, strain WHI5, hits give low values 1 | S. cerevisiae deletion strains, locus YOR106W, strain vam3, hits give low values 0.996 | S. cerevisiae deletion strains, locus YOR136W, strain idh2, hits give low values 0.975 | S. cerevisiae deletion strains, locus YOR144C, strain elg1, hits give low values 0.986 | S. cerevisiae deletion strains, locus YOR184W, strain ser1, hits give low values 0.896 | S. cerevisiae deletion strains, locus YOR231W, strain MKK1, hits give low values 0.954 | S. cerevisiae deletion strains, locus YOR265W, strain rbl2, hits give low values 1.01 | S. cerevisiae deletion strains, locus YOR270C, strain vph1, hits give low values 0.97 | S. cerevisiae deletion strains, locus YOR290C, strain snf2, hits give low values 1 | S. cerevisiae deletion strains, locus YOR316C, strain cot1, hits give low values 0.985 | S. cerevisiae deletion strains, locus YPL051W, strain arl3, hits give low values 1.02 | S. cerevisiae deletion strains, locus YPL078C, strain atp4, hits give low values 1 | S. cerevisiae deletion strains, locus YPL106C, strain sse1, hits give low values 1.03 | S. cerevisiae deletion strains, locus YPL240C, strain hsp82, hits give low values 1 | S. cerevisiae deletion strains, locus YPL241C, strain CIN2, hits give low values 0.98 | S. cerevisiae deletion strains, locus YPL256C, strain CLN2, hits give low values 0.945 | S. cerevisiae deletion strains, locus YPR119W, strain clb2, hits give low values 0.985 | S. cerevisiae deletion strains, locus YPR141C, strain kar3, hits give low values 0.985 | S. cerevisiae deletion strains, locus YPR163C, strain tif3, hits give low values 0.98 | S. cerevisiae deletion strains, locus YPR167C, strain met16, hits give low values 0.99 | S. cerevisiae deletion strains, strain wtn01, hits give low values 0.96 | S. cerevisiae strains, strain wild type, hits give low values 0.97
